The campaign covered roughly 3,600 compounds. About 900 (25%) were called active. The rule behind the calls is not given here. Only a sample is shown. Potency and affinity values are given separately.
What follows are compounds tested against Protein Tat (Human immunodeficiency virus type 1 group M subtype B (isolate HXB2)) (UniProt P04608) (assay: HIV-1 Tat–TAR interaction blockers – biochemical, fluorescence polarization, FAM-labeled TAR RNA, counter-screen for Vif-APOBEC3G degradation inhibitor project, dose response (AID 1117361)). Details: Tat-TAR RNA binding; series mostly up to 100 µM; inhibition: at the top concentration.

SMILES	outcome	inhibition
COc1ccc2c3c(c(=O)oc2c1OCC(=O)C(C)(C)C)CCCC3	inactive	–
Cc1cc(C)c2nc(N3CCCN(C(=O)c4cnccn4)CC3)c(C#N)cc2c1	–	26.6% (inactive)
NS(=O)(=O)c1cccc(NS(=O)(=O)c2ccc(/C=C/C(=O)OCC(=O)c3ccccc3)cc2)c1	inactive	–
Cc1ccc(-n2nnnc2SCc2ccccn2)cc1C	–	4.73% (inactive)
Cc1cc(SCC2=NNC(=O)C2)c(Cl)cc1Cl	–	2.47% (inactive)
O=C(CN1C(=O)CSC1=O)Nc1ccccc1N1CCOCC1	–	4.73% (inactive)
O=C(/C=C/c1ccco1)NC(=S)Nc1ccc(C(=O)O)cc1	–	0.33% (inactive)
CCC(=O)N1CCN(c2ccccc2NC(=O)c2cccc(C)c2)CC1	–	3.41% (inactive)
Cc1cccc(NC(=O)CC2NC3CCCCC3NC2=O)c1 (stereo unspecified)	inactive	–
O=C(/C=C/c1ccco1)Nc1ccc(Oc2ccccc2)cc1	inactive	–
Cc1ccc2c(c1)CCCN2C(=O)c1cc(C)c(C)s1	–	5.01% (inactive)
Cc1ccc(NC(=O)C(C)Sc2nc3nc(C)cc(C)n3n2)cc1 (stereo unspecified)	–	1.65% (inactive)
Cc1cc(C)n(-c2ncc(-c3ccccc3)nn2)n1	inactive	–
C=CCOC(=O)CN1C(=O)c2ccccc2C1=O	inactive	–
O=C(NC1CCCCC1)c1sc(=S)n2c1[nH]c(=O)c1ccccc12	–	10.9% (inactive)
Cc1ccc(-n2nnnc2SCn2nnc3ccccc3c2=O)cc1	–	1.35% (inactive)
Cc1cccc(CCNC(=O)CCc2nc(-c3ccccc3F)no2)c1	–	3.38% (inactive)
Cc1cc(C)nc(N(C#N)CN2C(=O)c3ccccc3S2(=O)=O)n1	–	4.05% (inactive)
Nc1ccc(S(=O)(=O)c2cc(O)c3ccccc3c2O)cc1	–	3.67% (inactive)
CCOC(=O)CS(=O)(=O)c1ccc2ccccc2c1	–	7.43% (inactive)
CCc1cc(C=NC2CCCCC2)c(O)s1	–	18.2% (inactive)
CN(C)NC(=S)NC1CCS(=O)(=O)C1 (stereo unspecified)	inactive	–
CCCOc1ccc2[nH]cc(C(=O)O)c(=O)c2c1	–	1.35% (inactive)
Cc1ccc(Oc2ccc(/C=N/O)cn2)cc1	inactive	–

SMILES	outcome	inhibition
O=S(=O)(Nc1ccc2c(c1)nc1n2CCN(Cc2ccccc2)C1)c1ccc(Cl)cc1	–	13.6% (inactive)
COCCCNc1nc2c(c(=O)n(C)c(=O)n2C)n1Cc1cccc(OC)c1	–	4.77% (inactive)
CCCCc1c(C)nc2ccc(Br)cc2c1SCCC#N	inactive	–
COc1ccc(C)cc1Nc1c2c(nc3ccccc13)CCC2	inactive	–
COc1cc2ccccc2nn1	–	8.25% (inactive)
CC(=O)Nc1nonc1NC(=O)CSC1=NCCS1	–	2.7% (inactive)
CNC(=O)CN1C(=O)NC2(CCc3ccccc32)C1=O (stereo unspecified)	–	7.43% (inactive)
O=C(CSc1nnc(CN2CCOCC2)n1-c1ccccc1)Nc1ccc(Cl)cc1	inactive	–
CC1(C)CC(=O)C2=C(C1)N(Cc1cccnc1)C(=O)C2(NC(=O)C1CC1)C(F)(F)F (stereo unspecified)	–	17.7% (inactive)
Cc1cc(C)cc(N(CCC#N)C(=O)CSc2nc3nc(C)cc(C)n3n2)c1	inactive	–
Cc1c(C(=O)Nc2cccc([N+](=O)[O-])c2)csc1-c1ccccc1	inactive	–
O=C(Nc1ccc(C(=O)N2CCOCC2)cc1)c1ccccc1[N+](=O)[O-]	inactive	–
O=C(C1CCN(S(=O)(=O)N2CCOCC2)CC1)N1CCN(Cc2ccc3c(c2)OCO3)CC1	–	2.03% (inactive)
CN(CCO)CC(O)CN(c1ccccc1)c1ccccc1 (stereo unspecified)	inactive	–
COC(=O)c1c[nH]n2c(=O)c(Cc3ccc(F)cc3Cl)c(C)nc12	–	6.14% (inactive)
CCOC(=O)c1c(Nc2ccccc2N)cc(C)nc1C	–	14.2% (inactive)
O=C(CCc1nc(-c2ccccc2F)no1)NC1CCCCCC1	inactive	–
CCOc1ccc(N(CC(=O)Nc2ccccc2C(=O)NCc2ccco2)S(C)(=O)=O)cc1	inactive	–
CC1CN(Cc2cc(=O)[nH]c(C3CC3)n2)CC(C)O1 (stereo unspecified)	inactive	–
Cn1c(Cn2c(=O)sc3ccccc32)nnc1SCC(=O)NCc1ccc(F)cc1	–	2.05% (inactive)
Cc1cc(=O)oc2cc(OCC(=O)NCc3cccnc3)ccc12	–	2.73% (inactive)
Fc1cc(F)cc(NC(=S)NCCCN2CCOCC2)c1	–	4.12% (inactive)
COC(=O)c1ccccc1NC(=O)c1noc2c1CCC2	–	12.4% (inactive)
COc1ccccc1NC(=O)CSc1nnc(C)n1CCc1ccccc1	inactive	–

SMILES	outcome	inhibition
Cc1ccc(C2CC(c3cccc(Cl)c3)n3nc(N)nc3N2)cc1 (stereo unspecified)	–	0.68% (inactive)
COc1ccc(C2CC(c3cccs3)n3nc(N)nc3N2)cc1 (stereo unspecified)	–	4.09% (inactive)
COc1cc(CNCCc2ccccc2F)ccc1OCc1ccc(Cl)nc1	–	2.73% (inactive)
CCOc1cc(C)nc(NCCc2ccc(OC)c(OC)c2)n1	–	2.03% (inactive)
Cc1ccc(NC(=O)C(C)NC(=O)OCc2ccccc2)cc1C (stereo unspecified)	inactive	–
Cc1cc(=O)[nH]c2c1c(C)nn2C1CCCCC1	inactive	–
O=C(CC1SCCNC1=O)Nc1ccc(Cl)cc1 (stereo unspecified)	inactive	–
CSc1nc(NCCCO)c2c3c(sc2n1)CN(C)CC3	–	1.65% (inactive)
Fc1cccc(-c2cc3nc4c(c(NCc5ccco5)n3n2)CCCC4)c1	–	13% (inactive)
CCC1=NN2C(=N)/C(=C\c3cccn3-c3cccc(Cl)c3)C(=O)N=C2S1	–	1.65% (inactive)
COc1ccc(NC2CS(=O)(=O)CC2NCc2ccco2)cc1 (stereo unspecified)	–	6.82% (inactive)
COc1cccc(S(=O)(=O)N2CCN(c3ccccc3F)CC2)c1	–	4.05% (inactive)
COc1ccccc1CNC(=O)COC(=O)c1ccc(NC(N)=O)cc1	–	8.11% (inactive)
O=S(=O)(NCc1ccc2c(c1)OCO2)c1cccc(S(=O)(=O)N2CCOCC2)c1	inactive	–
COCCN1Cc2cccc(C(=O)NCc3ccccn3)c2C1=O	–	7.43% (inactive)
Cc1cccc(N2CCN(CC(O)COc3ccc(Cl)cc3)CC2)c1 (stereo unspecified)	inactive	–
COCC(=O)NC1CCN(CC(=O)Nc2ccc(OC)cc2[N+](=O)[O-])CC1	inactive	–
CC(=O)NS(=O)(=O)c1cccnc1Nc1cccc(Cl)c1	–	2.03% (inactive)
CCc1nnc(NC(=O)c2ccc3c(c2)C(=O)N(C(C)(C)C)C3=O)s1	inactive	–
N#Cc1cccc(Oc2ccc(S(=O)(=O)N3CCCC3)cn2)c1	inactive	–
NC(=O)C1CCCN(CC(=O)Nc2ccccc2C(=O)NC2CC2)C1 (stereo unspecified)	–	4.12% (inactive)
COC(=O)Cc1cc(=O)n(-c2nc3ccccc3[nH]2)[nH]1	–	4.34% (inactive)
Cc1cccc(N(CC(=O)N/N=C/c2ccc(OCC(=O)NCc3ccco3)cc2)S(C)(=O)=O)c1C	inactive	–
CCc1ccc(CNCc2cccnc2)cc1	–	3.38% (inactive)

SMILES	outcome	inhibition
CCn1c(CNc2ccc(C)cc2)nnc1SCC(=O)NCc1ccccc1	–	8.11% (inactive)
Cc1ccc(CNC(=O)COc2ccc3c(c2)CCC3)cc1	–	20.6% (inactive)
COc1ccc(OC)c(-c2cc(C(=O)NCc3cccs3)no2)c1	–	2.05% (inactive)
CC1(C)Oc2ccc(C(=O)NC3CCCC3)cc2N(CC(=O)N2CCOCC2)C1=O	inactive	–
COc1cc(SC)ccc1C(=O)Nc1c(C)cccc1C	inactive	–
CC(Oc1ccc(Cl)cc1)C(=O)Nc1ncccn1 (stereo unspecified)	inactive	–
N[C@@H](Cc1c[nH]c2ccccc12)C(=O)O	–	1.65% (inactive)
O=C(CCc1c[nH]c2ccccc12)NC1CC1	inactive	–
Cc1cccc(C)c1N1C(=O)C2ON(c3ccccc3)C(c3ccncc3)C2C1=O (stereo unspecified)	–	9.46% (inactive)
Cc1nn(CC(=O)NCc2ccccc2Cl)c(C)c1[N+](=O)[O-]	–	8.11% (inactive)
O=C(Nc1cnn(Cc2c(Cl)cccc2Cl)c1)c1ccc([N+](=O)[O-])cc1	–	4.73% (inactive)
CC(C)c1nc2sc3c(NCc4ccco4)ncnc3c2c2c1COC(C)(C)C2	–	3.41% (inactive)
Cc1sc2ncnc(OCC(=O)N3CCN(S(=O)(=O)c4ccc(Cl)cc4)CC3)c2c1C	inactive	–
CCC(=O)Nc1cc2c(cc1C(=O)CC)OCCO2	inactive	–
CCCC(=O)NC1=C(Cl)C(=O)c2ccccc2C1=O	inactive	–
Cc1ccc(S(=O)(=O)Nc2ccc3nc(C)sc3c2)cc1	–	0.68% (inactive)
CCOc1ccc(S(=O)(=O)Nc2ccc(S(=O)(=O)N3CCCCC3)cc2)cc1	inactive	–
COc1ccc(N2CCN(C(=O)COc3ccccc3)CC2)cc1	–	2.05% (inactive)
CC(=O)N1CCN(c2ccc(NCc3ccc4c(c3)OCO4)cc2)CC1	–	28.6% (inactive)
CCN1CCN(c2ccc(NC(=O)Cc3ccccc3)cc2)CC1	inactive	–
Cc1snc(S(=O)(=O)Cc2ccccc2Cl)c1C#N	–	1.35% (inactive)
COc1ccc(/C=C/CN2CCN(Cc3ccccc3)C(CCO)C2)cc1 (stereo unspecified)	inactive	–
CSc1ccccc1NC(=O)c1noc2c1CCC2	inactive	–
CCCCS(=O)(=O)N1CCCC(C(=O)N2CCOCC2)C1 (stereo unspecified)	–	12.4% (inactive)

SMILES	outcome	inhibition
COc1ccc(C2CC(O)(c3ccccc3)Oc3c(C)ccc(C)c32)cc1 (stereo unspecified)	inactive	–
Cn1c2ccccc2c2ccc3c(c21)C(=O)C=CC3=O	–	4.34% (inactive)
Cc1ccc(CN(C(=O)Cn2nnc3ccccc32)C(C(=O)NCc2ccco2)c2cccs2)cc1 (stereo unspecified)	–	8.78% (inactive)
CCOc1cc(C(C(=O)NCC2CCCO2)N(C(=O)Cn2nnc3ccccc32)c2cccc(OC)c2)ccc1O (stereo unspecified)	inactive	–
CCCCn1c(SCC(=O)Nc2ccc3c(c2)OCCO3)nnc1C(CC)N(C)C (stereo unspecified)	inactive	–
C/C(=N\Nc1ccc2nncn2n1)c1ccc(Br)s1	–	1.65% (inactive)
COc1cc(Cc2cnc(N)nc2N)cc(OC)c1OC	inactive	–
O=C1C(C=NC2CC2)=C(O)c2ccccc21	–	6.76% (inactive)
COc1ccc(Cl)cc1N(CC(=O)Nc1ccc2c(c1)OCCO2)S(C)(=O)=O	–	5.41% (inactive)
O=C(CN1CCN(CC(=O)Nc2ccc3c(c2)OCO3)CC1)Nc1ccc(F)cc1	–	2.73% (inactive)
CCn1c(=O)c2cc(C(=O)N(C)c3ccccc3F)sc2c2ccccc21	inactive	–
CCOC(=O)N1CCC(NC(=O)C2CCN(c3nc(-c4ccc(OC)cc4)no3)CC2)CC1	–	4.77% (inactive)
O=C(OCC(=O)N1CCN(C(=O)c2ccco2)CC1)c1cc(-c2ccco2)nc2ccccc12	–	27.7% (inactive)
CS(=O)(=O)N(CC(=O)NCc1ccc2c(c1)OCO2)Cc1ccccc1	inactive	–
O=C(CCCc1c[nH]c2ccccc12)NCc1ccc2c(c1)OCO2	inactive	–
Cc1cc(C(=O)OC2CCOC2=O)c2ccccc2n1 (stereo unspecified)	–	4.05% (inactive)
CCOC(=O)C1CCCN(Cc2ccc(O)c(OC)c2)C1 (stereo unspecified)	–	3.38% (inactive)
CCOC(=O)C1CCCN(C(=O)c2c(-c3ccccc3Cl)noc2C)C1 (stereo unspecified)	–	5.41% (inactive)
CC(C)Oc1ccc(C(=O)N(Cc2ccco2)C2CCS(=O)(=O)C2)cc1 (stereo unspecified)	–	2.34% (inactive)
Cc1oc(-c2ccccc2)nc1C(=O)OCC(=O)NCc1ccc(F)cc1	–	27.1% (inactive)
